# Unmarked numbers belong to inactive results. This is one part of the list. Active and inactive are the calls of the source. Rule as the data show it, unless noted: active = activation above about 8.9%; inactive = the rest.
# Key:
# [1] = tested on: HIV-1 integrase (multimerization); experiment: stimulation of HIV-1 integrase oligomerization – biochemical, TR-FRET, counter-screen for LEDGF/p75 integration inhibitor project (AID 1053131); details: TR-FRET HIV-1 integrase multimerization, at 7.7 µM, stronger effect = higher value
# [2] = compounds disturbing TR-FRET signal readout – biochemical, HIV-1 IN multimerization, artefact control for LEDGF/p75-dependent integration inhibitor project, confirmation (AID 1053135;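 active = inhibition above the mean over all tested compounds plus 3 SD, which no compound reached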;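 also: 0% = integrase with antibodies and DMSO and 100% = antibodies without integrase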); details: TR-FRET optical interference counterscreen, at 7.7 µM, stronger effect = higher value
# [3] = tested on: HIV-1 integrase / human LEDGF/p75 complex; experiment: blockers of LEDGF/p75-dependent integrase activity – biochemical, TR-FRET, confirmation (AID 1053136; in the data active = inhibition above about 14%); details: TR-FRET LEDGF/p75-dependent HIV-1 integration, at 3.7 µM, stronger effect = higher value
# [4] = molecular target: Glutathione S-transferase omega-1 (Homo sapiens) (UniProt P78417); experiment: recombinant GSTO1 blockers, retest – biochemical, fluorescence polarization, triplicate, counter-screen for RBBP9 inhibitor project, confirmation (AID 2176;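 active = inhibition above the primary screen's cutoff, its mean inhibition plus 3 SD, cut at about 35% in these data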;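 also: loss of polarization as inhibitors block binding of rhodamine sulfonate ester activity probe; 0% = GSTO1 with DMSO and 100% = wells lacking GSTO1 enzyme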); details: recombinant GSTO1, probe fluorescence polarization; at 5.96 µM; stronger effect = higher value
# [5] = molecular target: Protein-arginine deiminase type-4 (Homo sapiens) (UniProt Q9UM07); experiment: protein arginine deiminase 4 blockade, retest – biochemical, fluorescence polarization, confirmation (AID 488796;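 active = mean inhibition across replicates above the hit cutoff set by the earlier primary screen, cut at about 15% in these data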;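 also: inhibitors block active-site labeling by the probe so polarization falls; 0% = PAD4 with probe and DMSO and 100% = probe without PAD4 enzyme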); details: recombinant PAD4, RCA probe fluorescence polarization; at 6.36 µM; stronger effect = higher value
# [6] = molecular target: Platelet-activating factor acetylhydrolase (Homo sapiens) (UniProt Q13093); experiment: inhibition of plasma PAF acetylhydrolase – biochemical, fluorescence polarization, human, confirmation (AID 463230;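 active = mean inhibition of the triplicate above the hit cutoff set for the earlier primary screen, cut at about 25% in these data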;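 also: 0% = enzyme with DMSO and 100% = wells lacking pPAFAH enzyme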); details: recombinant pPAFAH, FP-Rh probe fluorescence polarization; at 3.39 µM; stronger effect = higher value
# [7] = potentiators of IFN-gamma STAT1 reporter activity – cell-based, HTS, luciferase reporter, confirmation (AID 1262;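 active = activation above a set limit carried over from the earlier primary STAT1 screen, cut at about 140% in these data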;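 also: simple ratio to median IFN-gamma plus DMSO wells so 0% means no light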); details: NIH 3T3 STAT1-luciferase reporter, IFN-gamma potentiation, luminescence; at 5.7 µM; stronger effect = higher value; 100% = IFN-gamma EC80 alone, no compound
# [8] = enhancement of NF-kB transcriptional signalling – cell-based, HEK293T, luciferase luminescence, TNF-alpha, counter-screen for STAT1 activator project (AID 1306;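 active = activation above the mean of solvent-only control wells plus 3 SD, set per campaign, cut at about 130% in these data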;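 also: TNF-alpha given at a submaximal dose yielding about 80% of full reporter signal; values are well signal over median control so 100% means no change and 0% no light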); details: HEK293T NF-kB luciferase reporter, TNF-alpha stimulated, at 5.7 µM, stronger effect = higher value, 100% = TNF-alpha with vehicle only
# [9] = molecular target: Signal transducer and activator of transcription 3 (Homo sapiens) (UniProt P40763); experiment: enhancers of IL-6 STAT3 transcription – U3A cells, luciferase, luminescence, counter-screen for STAT1 activator project, confirmation (AID 1316;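 active = activation above the solvent-only control well mean plus 3 SD, set per plate batch, cut at about 110% in these data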;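 also: 0% = no luminescence and 100% = median IL-6 plus DMSO wells; higher means more STAT3 reporter activation so hits are non-selective activators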); details: U3A cells STAT3-luciferase reporter, IL-6, luminescence; at 5.7 µM; stronger effect = higher value; 100 = IL-6 alone, no compound effect; cells lack STAT1
# [10] = tested on: TLR4-MyD88 interaction (human), BLA complementation; experiment: disruptors of TLR4 binding to MyD88 – cell-based, HeLa CL3-4, BLA complementation, FRET ratio, confirmation (AID 941;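 active = mean inhibition across three repeat runs above about 25% carried over from the earlier screen, limit read from the data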;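 also: plate controls were DMSO only for no effect and clavulanic acid blocking BLA at full dose for full effect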); details: CCF4 FRET ratio, at 8.4 µM, stronger effect = higher value
# [11] = BLA reporter interference in HeLa cells – cell-based, full-length BLA, CCF4 FRET ratio, artefact control for TLR4-MyD88 binding inhibitor project, confirmation (AID 1237;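 active = mean inhibition over three repeats above about 26% taken from the earlier screen, limit read from the data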;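 also: HeLa cells stably expressing beta-lactamase reporter as counterscreen for TLR4-MyD88 inhibitors; 0% = DMSO and 100% = clavulanic acid full inhibition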); details: at 8.4 µM, stronger effect = higher value
# [12] = molecular target: Sphingosine 1-phosphate receptor 4 (Homo sapiens) (UniProt O95977); experiment: blockers of human S1P4 signalling – cell-based, confirmation (AID 1524; in the data active = inhibition above about 30%); details: S1P4-expressing cell line, antagonist mode, reporter read-out; at 4.98 µM; stronger effect = higher value
# [13] = molecular target: Sphingosine 1-phosphate receptor 1 (Homo sapiens) (UniProt P21453); experiment: blockade of human S1P1 receptor – cell-based, counter-screen for S1P4 antagonist project (AID 1564; in the data active = inhibition above about 40%;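 also: receptor stimulated with S1P near its EC80; 0% = agonist stimulated wells and 100% = vehicle only wells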); details: cell-based S1P1 antagonist counterscreen, at 4.98 µM, stronger effect = higher value
# [14] = molecular target: Toll-like receptor 9 (Homo sapiens) (UniProt Q9NR96); experiment: disruptors of TLR9 binding to MyD88 – cell-based, CHO, BLA complementation, fluorescence, triplicate, confirmation (AID 540250;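 active = mean inhibition across three repeats above about 21% taken from the earlier screen, limit read from the data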;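 also: blue over green emission ratio reports constitutive TLR9 MyD88 association via BLA complementation; 0% = DMSO vehicle wells and 100% = clavulanate BLA inhibitor wells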); details: CCF4 FRET ratio, at 4.98 µM, stronger effect = higher value
# [15] = BLA reporter readout interference – cell-based, fluorescence, artefact control for TLR9-MyD88 binding inhibitor project (AID 540251;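 active = mean inhibition above a 50% cutoff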;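 also: counterscreen of TLR9-MyD88 hits on CMV-driven BLA in CHO-K1 cells; 0% = DMSO alone and 100% = clavulanate blocking BLA; higher means less blue over green ratio so more BLA blockade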); details: CHO-BLA cells, CCF4 FRET ratio, at 4.98 µM, stronger effect = higher value
# [16] = CHO cell viability loss – luminescence, single concentration, cytotoxicity control for TLR9-MyD88 binding inhibitor project (AID 588336; in the data active = inhibition above about 11%); details: TLR9-MyD88 CHO cells cytotoxicity, at 4.98 µM, stronger effect = higher value
# [17] = molecular target: Receptor-interacting serine/threonine-protein kinase 2 (Homo sapiens) (UniProt O43353); experiment: inhibitors of RIPK2 association with NOD2 – fluorescence, CHO cells, BLA complementation, triplicate, confirmation (AID 624370;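 active = mean inhibition across replicates above a set limit taken from the earlier primary screen, cut at about 21% in these data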;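 also: 0% = DMSO-only wells and the high end = clavulanate BLA-blocked wells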); details: CCF4 FRET, at 4.98 µM, stronger effect = higher value
# [18] = BLA reporter readout interference – cell-based, CHO-K1 CMV-bla, CCF4 FRET, fluorescence, artefact control for NOD2-RIPK2 interaction inhibitor project, confirmation (AID 624371;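 active = mean inhibition above the low-control mean inhibition plus three low-control SD, cut at about 11% in these data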;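 also: 0% = DMSO only wells and 100% = clavulanate high control wells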); details: CCF4 FRET ratio, counterscreen, at 4.98 µM, stronger effect = higher value
# [19] = molecular target: Photoreceptor-specific nuclear receptor (Homo sapiens) (UniProt Q9Y5X4); experiment: retest of NR2E3-NCOR disrupting agonists – cell-based, luminescence, CHO-S two-hybrid, confirmation (AID 624378;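 active = average inhibition above a cutoff equal to the mean inhibition of all tested compounds plus one SD, cut at about 70% in these data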;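 also: 0% = DMSO in NR2E3 cells and 100% = DMSO in cells lacking NR2E3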); details: CHO-S mammalian two-hybrid NR2E3-NCOR, luciferase luminescence; at 3.98 µM; stronger effect = higher value
# [20] = nonselective effects on VP16 transactivation – cell-based, luminescence, CHO-S, high throughput, counter-screen for NR2E3 agonist project, confirmation (AID 624379;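 active = mean inhibition above a cutoff equal to the average over all tested compounds plus one standard deviation, cut at about 70% in these data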;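 also: 0% = DMSO with VP16-transfected cells and 100% = DMSO with cells lacking VP16; higher means less reporter light so more repression of VP16 activity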); details: CHO-S GAL4-VP16 luciferase reporter, at 3.98 µM, stronger effect = higher value
# [21] = StAR promoter reporter inhibitors, counter-screen for LRH-1 inverse agonist project, cell-based, luminescence, high throughput (AID 651611; in the data active = inhibition above about 28%); details: StAR promoter luciferase reporter counterscreen, at 3.6 µM, stronger effect = higher value
# [22] = molecular target: Nuclear receptor subfamily 5 group A member 2 (Homo sapiens) (UniProt O00482); experiment: NR5A2 activity suppression in reporter cells – cell-based, luminescence, confirmation (AID 651613; in the data active = inhibition above about 42%;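 also: HEK293T cells co-transfected with LRH-1 and StAR promoter luciferase reporter; 0% = vehicle wells and 100% = parental cells lacking receptor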); details: cell-based LRH-1 luciferase reporter, inverse agonism; at 3.6 µM; stronger effect = higher value
# [23] = molecular target: Steroidogenic factor 1 (Homo sapiens) (UniProt Q13285); experiment: inverse agonism at SF1 nuclear receptor – cell-based, luminescence, high throughput, counter-screen for LRH-1 inverse agonist project (AID 651614; in the data active = inhibition above about 44%;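 also: cells cotransfected with StAR promoter reporter and SF1 expression vector; 0% = vehicle on cells with receptor and 100% = vehicle on cells lacking receptor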); details: cell-based SF1 luciferase reporter, at 3.6 µM, stronger effect = higher value
# [24] = compounds suppressing VP16-driven luciferase signal – cell-based, luminescence, high throughput, counter-screen for LRH-1 inverse agonist project (AID 651615; in the data active = inhibition above about 33%); details: Gal4-VP16 luciferase reporter cells, at 3.6 µM, stronger effect = higher value
# [25] = tested on: transactivating tegument protein VP16 (Human herpesvirus 1); experiment: compounds suppressing VP16-driven luciferase signal – cell-based, luminescence, single concentration, counter-screen for SRC2 inhibitor project (AID 652007; in the data active = inhibition above about 36%); details: cell-based VP16 transactivation luciferase reporter, at 8.9 µM, stronger effect = higher value
# [26] = molecular target: Nuclear receptor coactivator 2 (Homo sapiens) (UniProt Q15596); experiment: inhibition of GAL4-SRC2 driven luciferase expression – cell-based, luminescence, HEK293, triplicate, confirmation (AID 652008;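 active = mean inhibition above 46.5%, the solvent-only control mean plus 3 SD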;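 also: 0% = DMSO-treated cells and 100% = Gossypol at 36 µM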); details: HEK293 GAL4-SRC2 luciferase reporter, at 8.9 µM, stronger effect = higher value
# [27] = VP16-driven transactivation reporter suppression – cell-based, luminescence, HEK293, counter-screen for COUP-TFII antagonist project (AID 687007; in the data active = inhibition above about 13%); details: HEK293 Gal4-VP16 luciferase reporter, at 8.5 µM, stronger effect = higher value
# [28] = molecular target: COUP transcription factor 2 (Homo sapiens) (UniProt P24468); experiment: retest of COUP-TFII reporter suppressors – cell-based, luciferase reporter, HEK293, triplicate, confirmation (AID 687008;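 active = mean inhibition over three repeats above a set limit taken from the earlier primary screen, cut at about 38% in these data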;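 also: 100% = cells given the luciferase reporter alone without the COUP-TF2 vector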); details: HEK293 NGFI-A luciferase reporter, luminescence; at 8.5 µM; stronger effect = higher value
# Sequence of Glutathione S-transferase omega-1 (Homo sapiens) (P78417 whole entry, looked up): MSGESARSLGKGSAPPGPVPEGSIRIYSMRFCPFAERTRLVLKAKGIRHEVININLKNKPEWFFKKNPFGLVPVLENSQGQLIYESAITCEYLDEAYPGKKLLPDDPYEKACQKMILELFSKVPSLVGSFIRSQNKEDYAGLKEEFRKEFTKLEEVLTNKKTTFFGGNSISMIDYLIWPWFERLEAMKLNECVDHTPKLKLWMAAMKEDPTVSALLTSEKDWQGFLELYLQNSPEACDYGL
# Sequence of Protein-arginine deiminase type-4 (Homo sapiens) (Q9UM07 whole entry, looked up): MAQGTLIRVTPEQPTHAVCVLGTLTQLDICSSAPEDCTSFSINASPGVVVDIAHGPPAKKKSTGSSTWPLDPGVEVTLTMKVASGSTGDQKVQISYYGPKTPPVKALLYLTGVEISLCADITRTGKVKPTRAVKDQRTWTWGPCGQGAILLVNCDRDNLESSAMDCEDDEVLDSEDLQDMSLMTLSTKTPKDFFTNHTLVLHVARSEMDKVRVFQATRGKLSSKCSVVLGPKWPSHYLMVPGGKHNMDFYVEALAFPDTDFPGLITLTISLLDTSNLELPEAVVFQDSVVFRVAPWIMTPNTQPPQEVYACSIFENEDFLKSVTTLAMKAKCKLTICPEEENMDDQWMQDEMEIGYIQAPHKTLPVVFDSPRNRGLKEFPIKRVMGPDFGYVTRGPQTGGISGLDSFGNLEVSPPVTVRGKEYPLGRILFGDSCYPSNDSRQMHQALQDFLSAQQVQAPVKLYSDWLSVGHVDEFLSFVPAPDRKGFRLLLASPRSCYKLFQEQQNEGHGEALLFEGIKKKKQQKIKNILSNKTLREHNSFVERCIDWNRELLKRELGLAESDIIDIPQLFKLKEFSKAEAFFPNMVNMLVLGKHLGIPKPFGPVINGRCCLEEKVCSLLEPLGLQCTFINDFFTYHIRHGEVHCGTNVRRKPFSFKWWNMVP
# Sequence of Sphingosine 1-phosphate receptor 1 (Homo sapiens) (P21453 whole entry, looked up): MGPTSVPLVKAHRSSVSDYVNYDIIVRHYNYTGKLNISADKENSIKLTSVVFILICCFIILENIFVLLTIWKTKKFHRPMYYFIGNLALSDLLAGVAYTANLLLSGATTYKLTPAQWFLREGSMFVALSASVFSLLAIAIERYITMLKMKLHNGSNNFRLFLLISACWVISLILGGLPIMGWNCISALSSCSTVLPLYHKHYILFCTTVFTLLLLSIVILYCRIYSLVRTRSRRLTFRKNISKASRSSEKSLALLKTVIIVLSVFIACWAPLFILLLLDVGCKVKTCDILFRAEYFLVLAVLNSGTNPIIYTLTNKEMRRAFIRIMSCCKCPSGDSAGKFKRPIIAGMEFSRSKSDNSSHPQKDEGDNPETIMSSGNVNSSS
# Sequence of Platelet-activating factor acetylhydrolase (Homo sapiens) (Q13093 whole entry, looked up): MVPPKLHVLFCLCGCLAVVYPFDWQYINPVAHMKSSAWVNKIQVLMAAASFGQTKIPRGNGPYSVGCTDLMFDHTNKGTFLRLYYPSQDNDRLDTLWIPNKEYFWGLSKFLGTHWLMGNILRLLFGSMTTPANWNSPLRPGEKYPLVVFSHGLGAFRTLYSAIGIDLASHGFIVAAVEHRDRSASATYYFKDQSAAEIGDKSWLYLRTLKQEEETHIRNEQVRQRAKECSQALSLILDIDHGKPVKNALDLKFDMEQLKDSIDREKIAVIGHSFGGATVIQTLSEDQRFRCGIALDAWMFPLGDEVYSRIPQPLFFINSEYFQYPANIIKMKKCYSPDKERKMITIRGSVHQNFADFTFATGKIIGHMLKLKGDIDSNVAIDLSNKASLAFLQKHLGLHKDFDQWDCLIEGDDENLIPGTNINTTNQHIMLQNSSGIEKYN
# Sequence of Nuclear receptor subfamily 5 group A member 2 (Homo sapiens) (O00482 whole entry, looked up): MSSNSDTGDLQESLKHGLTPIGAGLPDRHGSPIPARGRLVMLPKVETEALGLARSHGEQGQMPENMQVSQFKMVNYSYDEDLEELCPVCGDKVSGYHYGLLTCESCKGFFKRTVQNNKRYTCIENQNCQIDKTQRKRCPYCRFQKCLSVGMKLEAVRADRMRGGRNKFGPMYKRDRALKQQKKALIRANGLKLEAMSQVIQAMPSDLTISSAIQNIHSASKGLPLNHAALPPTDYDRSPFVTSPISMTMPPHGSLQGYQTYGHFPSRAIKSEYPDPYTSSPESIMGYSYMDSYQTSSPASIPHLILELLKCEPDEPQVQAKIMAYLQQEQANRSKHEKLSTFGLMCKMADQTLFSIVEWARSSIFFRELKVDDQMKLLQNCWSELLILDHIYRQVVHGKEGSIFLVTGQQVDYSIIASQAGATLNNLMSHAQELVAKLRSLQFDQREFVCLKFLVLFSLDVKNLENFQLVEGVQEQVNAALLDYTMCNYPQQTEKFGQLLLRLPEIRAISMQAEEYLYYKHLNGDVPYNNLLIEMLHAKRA
# Sequence of Toll-like receptor 9 (Homo sapiens) (Q9NR96 whole entry, looked up): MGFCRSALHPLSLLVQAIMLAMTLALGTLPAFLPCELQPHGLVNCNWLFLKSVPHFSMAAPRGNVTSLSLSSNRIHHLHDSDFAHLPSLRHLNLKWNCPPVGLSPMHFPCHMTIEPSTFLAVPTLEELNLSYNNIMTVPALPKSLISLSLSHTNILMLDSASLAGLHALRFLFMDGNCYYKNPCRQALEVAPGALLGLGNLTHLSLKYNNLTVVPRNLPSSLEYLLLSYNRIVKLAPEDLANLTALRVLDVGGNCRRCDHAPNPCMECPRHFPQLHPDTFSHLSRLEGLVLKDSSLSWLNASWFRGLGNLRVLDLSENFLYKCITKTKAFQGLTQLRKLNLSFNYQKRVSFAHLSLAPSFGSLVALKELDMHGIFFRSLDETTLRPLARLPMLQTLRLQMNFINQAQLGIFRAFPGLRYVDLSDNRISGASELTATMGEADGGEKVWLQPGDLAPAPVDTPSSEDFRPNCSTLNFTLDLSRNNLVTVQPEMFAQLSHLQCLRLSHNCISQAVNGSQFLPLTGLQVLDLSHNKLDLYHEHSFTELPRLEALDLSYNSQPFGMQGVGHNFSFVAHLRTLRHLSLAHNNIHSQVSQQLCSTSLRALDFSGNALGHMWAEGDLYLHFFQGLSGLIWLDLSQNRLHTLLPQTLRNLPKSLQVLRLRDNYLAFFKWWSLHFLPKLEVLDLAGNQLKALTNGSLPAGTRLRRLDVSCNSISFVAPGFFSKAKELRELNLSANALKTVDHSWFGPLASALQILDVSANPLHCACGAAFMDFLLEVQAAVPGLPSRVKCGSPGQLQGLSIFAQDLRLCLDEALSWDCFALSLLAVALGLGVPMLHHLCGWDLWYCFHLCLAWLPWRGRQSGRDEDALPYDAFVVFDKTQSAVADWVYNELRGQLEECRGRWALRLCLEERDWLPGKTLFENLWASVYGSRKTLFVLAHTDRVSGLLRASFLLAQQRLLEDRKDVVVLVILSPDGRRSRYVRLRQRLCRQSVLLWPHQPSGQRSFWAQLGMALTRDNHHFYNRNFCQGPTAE
# Sequence of Steroidogenic factor 1 (Homo sapiens) (Q13285 whole entry, looked up, the tested form may be a part): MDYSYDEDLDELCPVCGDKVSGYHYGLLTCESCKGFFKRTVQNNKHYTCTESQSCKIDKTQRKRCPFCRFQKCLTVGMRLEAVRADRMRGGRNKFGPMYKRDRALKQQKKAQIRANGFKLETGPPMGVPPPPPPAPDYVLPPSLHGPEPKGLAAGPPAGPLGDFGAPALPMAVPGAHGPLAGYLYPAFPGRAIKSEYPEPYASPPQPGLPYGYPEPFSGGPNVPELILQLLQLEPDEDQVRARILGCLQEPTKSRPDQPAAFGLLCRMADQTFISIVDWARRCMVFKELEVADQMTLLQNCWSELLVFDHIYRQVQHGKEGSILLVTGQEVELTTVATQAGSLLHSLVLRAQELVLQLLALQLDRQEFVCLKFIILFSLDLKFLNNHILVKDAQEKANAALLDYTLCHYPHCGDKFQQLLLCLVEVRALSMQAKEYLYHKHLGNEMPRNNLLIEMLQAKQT
# Sequence of Photoreceptor-specific nuclear receptor (Homo sapiens) (Q9Y5X4 whole entry, looked up): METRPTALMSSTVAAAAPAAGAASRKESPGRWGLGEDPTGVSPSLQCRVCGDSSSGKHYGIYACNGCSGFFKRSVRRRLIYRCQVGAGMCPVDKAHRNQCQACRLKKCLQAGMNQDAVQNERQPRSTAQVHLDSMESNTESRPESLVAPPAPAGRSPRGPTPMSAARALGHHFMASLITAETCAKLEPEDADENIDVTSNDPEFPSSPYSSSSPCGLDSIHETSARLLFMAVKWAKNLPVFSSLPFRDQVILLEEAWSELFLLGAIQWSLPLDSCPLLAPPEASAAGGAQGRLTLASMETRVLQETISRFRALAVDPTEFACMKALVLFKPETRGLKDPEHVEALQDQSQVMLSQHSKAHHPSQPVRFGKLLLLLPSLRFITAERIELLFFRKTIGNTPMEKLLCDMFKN
# Sequence of Receptor-interacting serine/threonine-protein kinase 2 (Homo sapiens) (O43353 whole entry, looked up): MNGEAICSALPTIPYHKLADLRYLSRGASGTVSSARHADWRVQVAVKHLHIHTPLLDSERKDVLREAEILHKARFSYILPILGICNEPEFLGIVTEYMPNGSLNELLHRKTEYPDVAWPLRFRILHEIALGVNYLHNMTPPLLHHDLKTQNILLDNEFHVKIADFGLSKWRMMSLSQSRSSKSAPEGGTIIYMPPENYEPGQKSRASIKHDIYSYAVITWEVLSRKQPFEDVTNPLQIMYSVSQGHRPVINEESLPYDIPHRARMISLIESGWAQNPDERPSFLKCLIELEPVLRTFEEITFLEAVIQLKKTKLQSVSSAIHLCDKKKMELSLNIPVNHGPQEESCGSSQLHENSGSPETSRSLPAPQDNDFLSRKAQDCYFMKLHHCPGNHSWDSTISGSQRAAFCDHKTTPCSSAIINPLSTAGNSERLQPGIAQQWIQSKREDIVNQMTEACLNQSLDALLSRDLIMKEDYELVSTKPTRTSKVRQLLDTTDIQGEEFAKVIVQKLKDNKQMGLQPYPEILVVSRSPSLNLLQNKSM
smiles,measurement,setting,value
COc1ccc(S(=O)(=O)N2CCCCC2)cc1C(=O)NC1CCS(=O)(=O)C1 (stereo unspecified),activation,[1],-2.17%
same,inhibition,[2],10.9%
same,inhibition,[3],-3.25%
O=S(=O)(Nc1ccc(O)c2ccccc12)c1ccc(OC(F)(F)F)cc1,inhibition,[4],38.2% (active)
same,inhibition,[5],15% (active)
same,activation,[1],1.57%
same,inhibition,[2],-5.75%
same,inhibition,[3],8.79%
Cc1ccc(N=C2NC(=O)/C(=C/C=C/c3ccco3)S2)cc1C,inhibition,[6],31.1% (active)
same,activation,[1],13.8% (active)
same,inhibition,[2],-49.5%
same,inhibition,[3],45.2% (active)
Cc1cc(C)c2nc(-c3ccco3)cc(C(=O)O)c2c1,activation,[1],2.58%
same,inhibition,[2],-12.9%
same,inhibition,[3],63.6% (active)
Oc1cc(O)c2c(c1)OC(c1ccc(O)c(O)c1)C(O)C2 (stereo unspecified),activation,[1],10.4% (active)
same,inhibition,[2],-52.5%
same,inhibition,[3],-0.79%
COc1ccc(Cn2cc(CN3CCS(=O)(=O)N(Cc4ccc(-c5cccc(Cl)c5)cc4)C(C)C3=O)nn2)cc1 (stereo unspecified),activation,[1],-2.68%
same,inhibition,[2],13.6%
same,inhibition,[3],-1.87%
COc1ccc(S(=O)(=O)/N=C2\C=C(NS(=O)(=O)c3ccccc3)C(=O)c3ccccc32)cc1,inhibition,[4],72.9% (active)
same,activation,[1],-2.79%
same,inhibition,[2],10%
same,inhibition,[3],5.95%
O=C(c1cccc(C(F)(F)F)c1)N1CC[C@H]2[C@H](CCCN2Cc2cc(F)cc(F)c2)C1,activation,[1],0.05%
same,inhibition,[2],-0.14%
same,inhibition,[3],-8.63%
CCCCNC(=O)OC1CC2CC1[C@H]1CCCCN1C2=O (stereo partly specified),activation,[1],-0.71%
same,inhibition,[2],3.63%
same,inhibition,[3],-1.12%
Cn1nnc2cc(C(=O)NCCC3=CCCCC3)ccc21,activation (% of control),[7],171% (active)
same,activation (% of control),[8],117%
same,activation (% of control),[9],119% (active)
COC(=O)Cc1cc(=O)n(-c2nc3ccccc3s2)[nH]1,inhibition,[10],-4.76%
same,inhibition,[11],4.99%
O=C(Nc1ccccc1Cl)/C(Cl)=C(\Cl)S(=O)c1ccccc1 (stereo unspecified),inhibition,[10],11.5%
same,inhibition,[11],14.5%
same,inhibition,[12],117% (active)
same,inhibition,[13],39.3%
same,inhibition,[5],14.2%
same,inhibition,[14],39.3% (active)
same,inhibition,[15],24.5%
same,inhibition,[16],96.4% (active)
same,inhibition,[17],78.8% (active)
same,inhibition,[18],37.3% (active)
same,inhibition,[19],90.1% (active)
same,inhibition,[20],47.4%
same,inhibition,[21],57.7% (active)
same,inhibition,[22],88.7% (active)
same,inhibition,[23],80.1% (active)
same,inhibition,[24],80.8% (active)
same,inhibition,[25],94.7% (active)
same,inhibition,[26],95.9% (active)
same,inhibition,[27],78.8% (active)
same,inhibition,[28],101% (active)

# Reference: PubChem BioAssay
